Experimental findings from PubChem BioAssay (Tox21) are described below.

Inconclusive results are not listed. Values without a mark were called inactive. The source made the active and inactive calls. Calls come from the whole dose curve; as a rule, active = well fitted curve in the direction sought with a large enough effect in the repeat runs; inconclusive = weak or mixed curves; inactive = no such curve, though single readings can be large; an effect the other way counts as inactive or inconclusive.
% is set by controls: 0 for no effect and ±100 for the full control effect.

System in the first test: not listed separately
Briefly: qHTS assay to identify small molecule antagonists of the androgen receptor (AR) signaling pathway using the MDA cell line in the presence of 0.5 nM R1881 - cell viability counter screen (AID 1259242). Note: nearly all actives have a fitted effect of over 45% in size. The conditions noted are these: MDA-kb2 viability, CellTiter-Fluor protease fluorescence, 16 h; series mostly up to 92.4 µM; viability change, negative = cytotoxic: at the top concentration. A digest of the protocol: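 Viability of MDA-kb2 cells was multiplexed with the luciferase AR readout; after 16 hr with compounds and R1881 at 0.5 nM final, CellTiter-Fluor fluorescence was recorded.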
On the technique in general: Quantitative high-throughput screening tests each substance at several concentrations.
Regarding `CCCCCCCCCC[N+](C)(C)[O-]`, the “viability change, negative = cytotoxic” value is 0.959%.
In the case of `CO[C@@]1(NC(=O)CSC[C@@H](N)C(=O)O)C(=O)N2C(C(=O)O)=C(CSc3nnnn3C)CS[C@@H]21`, the “viability change, negative = cytotoxic” value was 0.611% [at 42.5 µM].
As to `CC(=O)O[C@@]12CO[C@@H]1C[C@H](O)[C@@]1(C)C(=O)[C@H](O)C3=C(C)[C@@H](OC(=O)[C@H](O)[C@@H](NC(=O)OC(C)(C)C)c4ccccc4)C[C@@](O)([C@@H](OC(=O)c4ccccc4)[C@H]21)C3(C)C`, the “viability change, negative = cytotoxic” value was -4.08% [at 42.5 µM].
On the same count and under the same terms, under `CC1(C)OC[C@@H](COC(=O)CCc2ccc(OC[C@@H](O)CNCCNC(=O)N3CCOCC3)cc2)O1` stands 1.68% [at 42.5 µM]; under `Cc1ccc(C(=O)c2ccc(CC(=O)O)n2C)cc1`, 4.35% [at 42.5 µM]; under `O=S(=O)(O)c1cccc(S(=O)(=O)O)c1`, 4.62%.
For the compound `CCCCCC(C)N` (stereo unspecified), the “viability change, negative = cytotoxic” value was 5.61% [at 42.5 µM].
Turning to `CCCCCCCC1CCCC1=O` (stereo unspecified), the “viability change, negative = cytotoxic” value is 2.14%.
With `CC(=O)N1C[C@H](O)C[C@H]1C(=O)O`, the “viability change, negative = cytotoxic” value is -2.07% [at 42.5 µM].
As to `CCCOC(=O)CC`, the “viability change, negative = cytotoxic” value is 7.23%.
`O=C(O)Cc1csc(-c2ccc(Cl)cc2)n1`: the “viability change, negative = cytotoxic” value is 3.39% [at 42.5 µM].
For `Nc1c2c(nc3c1CCC3)CCCC2`, the “viability change, negative = cytotoxic” value is 2.52% [at 42.5 µM].
Turning to `O=[N+]([O-])c1cncn1CCN1CCOCC1`, the “viability change, negative = cytotoxic” value is 3.45% [at 42.5 µM].
On the same count and under the same terms, under `C=C(C)C(=O)OCC(O)CO` (stereo unspecified) stands -0.141% [at 42.5 µM].
Turning to `COCCOC[C@H](CC1(C(=O)NC2CCC(C(=O)O)CC2)CCCC1)C(=O)Oc1ccc2c(c1)CCC2` (stereo partly specified), the “viability change, negative = cytotoxic” value was -0.438%.
`CCCCOCCOC(=O)COc1cc(Cl)c(Cl)cc1Cl`: the “viability change, negative = cytotoxic” value was 0.108%.
Turning to `Cc1ccc(-c2ccccc2C#N)cc1`, the “viability change, negative = cytotoxic” value was -0.995% [at 42.5 µM].
The same measure, in the same setting: under `C[N+](C)(CCOc1ccccc1)Cc1cccs1` stands -1.91% [at 42.5 µM].
Consider `NC(=O)NC1N=C([O][Al])NC1=O` (stereo unspecified), for which the “viability change, negative = cytotoxic” value is 4.42% [at 42.5 µM].
The same measure, in the same setting: under `CCOC(=O)COc1cc(-n2ncc(C(F)(F)F)c(C)c2=O)c(F)cc1Cl` stands 1.6%; under `CCOC(=O)C(=O)CCCCCCl`, 2.2% [at 42.5 µM]; under `CC1CCC(CO)CC1` (stereo unspecified), 0.772%.
Turning to `Cc1onc(-c2c(Cl)cccc2Cl)c1C(=O)Cl`, the “viability change, negative = cytotoxic” value is -0.0214% [at 42.5 µM].
Take `Cc1nc2ccc(CN(C)c3ccc(C(=O)N[C@@H](CCC(=O)O)C(=O)O)s3)cc2c(=O)[nH]1`: the “viability change, negative = cytotoxic” value was 1.59% [at 42.5 µM].
On the same count and under the same terms, under `COC(=O)Nc1ccc(Cl)c(Cl)c1` stands 4.76%; under `NS(=O)(=O)Cc1noc2ccccc12`, 1.32% [at 42.5 µM].
As for `O=S(=O)(O)c1cc(O)c(O)c(S(=O)(=O)O)c1`, the “viability change, negative = cytotoxic” value is 5.85%.
As to `CC1=NN(c2cccc(S(=O)(=O)O)c2)C(=O)C1`, the “viability change, negative = cytotoxic” value is -3.17%.
`CC(C)(C)c1ccc(-c2ccc(C(C)(C)C)cc2)cc1`: the “viability change, negative = cytotoxic” value was 0.0123%.
As to `CC[N+](CC)(CC)CCOc1cccc(OCC[N+](CC)(CC)CC)c1OCC[N+](CC)(CC)CC`, the “viability change, negative = cytotoxic” value is 4.79% [at 42.5 µM].
In the case of `Cc1ccc(-c2ncc(Cl)cc2-c2ccc(S(C)(=O)=O)cc2)cn1`, the “viability change, negative = cytotoxic” value was -0.313% [at 42.5 µM].
For the compound `CCCCS(=O)(=O)N[C@@H](Cc1ccc(OCCCCC2CCNCC2)cc1)C(=O)O`, the “viability change, negative = cytotoxic” value is 1.15% [at 42.5 µM].
On the same count and under the same terms, under `O=C(c1ccccc1O)c1ccccc1O` stands 0.583%; under `CC(=O)N[C@H]1[C@H]([C@H](O)[C@H](O)CO)OC(C(=O)O)=C[C@@H]1N=C(N)N`, 5.15% [at 42.5 µM].
As for `C=C[Si](OC(C)=O)(OC(C)=O)OC(C)=O`, the “viability change, negative = cytotoxic” value was 1.26%.
On the same count and under the same terms, under `CCOc1c(N2CCOCC2)cnn(C)c1=O` stands 5.76% [at 42.5 µM].
In the case of `O=C(O)CCSCCC(=O)O`, the “viability change, negative = cytotoxic” value is 4.8%.
Still for that read-out and setting: under `CC(C)NNC(=O)c1ccncc1` stands -1.49% [at 42.5 µM].

In the next test the target is Androgen receptor (Homo sapiens) (UniProt P10275). Nature of the test: qHTS assay to identify small molecule antagonists of the androgen receptor (AR) signaling pathway using the MDA cell line in the presence of 0.5 nM R1881 (AID 1259243). Note: nearly all actives have a fitted effect of over 50% in size. Note: potency is the fitted concentration of half-maximal effect. Conditions: MDA-kb2 MMTV-luciferase, R1881 0.5 nM, 16 h; series mostly up to 42.5 µM; activity, negative = inhibition: at the top concentration. A digest of the protocol: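 Reporter cells cultured without CO2 receive test chemicals, then 0.5 nM R1881 final; after 16 hr at 37C, ONE-Glo is added and light output recorded.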
Chain of Androgen receptor (Homo sapiens) (P10275 whole entry, looked up): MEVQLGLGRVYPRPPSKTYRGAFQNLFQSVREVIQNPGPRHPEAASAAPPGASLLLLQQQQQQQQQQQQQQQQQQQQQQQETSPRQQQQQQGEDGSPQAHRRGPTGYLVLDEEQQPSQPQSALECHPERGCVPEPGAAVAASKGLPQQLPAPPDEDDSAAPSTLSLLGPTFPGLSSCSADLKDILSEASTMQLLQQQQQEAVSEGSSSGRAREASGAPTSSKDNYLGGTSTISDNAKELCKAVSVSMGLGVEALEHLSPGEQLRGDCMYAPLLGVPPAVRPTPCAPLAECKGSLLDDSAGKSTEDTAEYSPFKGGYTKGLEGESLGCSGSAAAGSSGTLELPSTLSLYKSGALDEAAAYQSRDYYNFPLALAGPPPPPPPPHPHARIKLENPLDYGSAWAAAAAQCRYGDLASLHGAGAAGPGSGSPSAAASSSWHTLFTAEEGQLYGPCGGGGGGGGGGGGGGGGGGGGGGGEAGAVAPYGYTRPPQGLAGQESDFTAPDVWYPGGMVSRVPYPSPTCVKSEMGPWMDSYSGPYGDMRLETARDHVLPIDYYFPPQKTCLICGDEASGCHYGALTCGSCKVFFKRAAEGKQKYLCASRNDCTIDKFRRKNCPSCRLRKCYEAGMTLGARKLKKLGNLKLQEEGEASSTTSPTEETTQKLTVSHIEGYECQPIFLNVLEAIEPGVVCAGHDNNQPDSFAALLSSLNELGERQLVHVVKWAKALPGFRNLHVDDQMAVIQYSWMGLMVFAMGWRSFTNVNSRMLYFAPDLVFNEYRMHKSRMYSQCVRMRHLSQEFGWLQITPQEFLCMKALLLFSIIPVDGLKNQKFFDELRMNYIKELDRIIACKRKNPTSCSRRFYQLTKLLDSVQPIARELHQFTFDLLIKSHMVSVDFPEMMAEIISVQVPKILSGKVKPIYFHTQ
Regarding `CCCCCCCCCC[N+](C)(C)[O-]`, the “activity, negative = inhibition” value is 3.93% [at 92.4 µM].
The same measure, in the same setting: under `CO[C@@]1(NC(=O)CSC[C@@H](N)C(=O)O)C(=O)N2C(C(=O)O)=C(CSc3nnnn3C)CS[C@@H]21` stands 2.56%; under `CC(=O)O[C@@]12CO[C@@H]1C[C@H](O)[C@@]1(C)C(=O)[C@H](O)C3=C(C)[C@@H](OC(=O)[C@H](O)[C@@H](NC(=O)OC(C)(C)C)c4ccccc4)C[C@@](O)([C@@H](OC(=O)c4ccccc4)[C@H]21)C3(C)C`, -20.8%.
For the compound `CC1(C)OC[C@@H](COC(=O)CCc2ccc(OC[C@@H](O)CNCCNC(=O)N3CCOCC3)cc2)O1`, the “activity, negative = inhibition” value is 9.17%.
On to `Cc1ccc(C(=O)c2ccc(CC(=O)O)n2C)cc1`, for which the “activity, negative = inhibition” value was -4.55%.
The same measure, in the same setting: under `O=S(=O)(O)c1cccc(S(=O)(=O)O)c1` stands 2.2% [at 92.4 µM].
Regarding `CCCCCC(C)N` (stereo unspecified), the “activity, negative = inhibition” value was 30.9%.
Still for that read-out and setting: under `CCCCCCCC1CCCC1=O` (stereo unspecified) stands 2.41% [at 92.4 µM].
As for `CC(=O)N1C[C@H](O)C[C@H]1C(=O)O`, the “activity, negative = inhibition” value was 10.6%.
In the case of `CCCOC(=O)CC`, the “activity, negative = inhibition” value was 2.59% [at 92.4 µM].
As for `O=C(O)Cc1csc(-c2ccc(Cl)cc2)n1`, the “activity, negative = inhibition” value is -2.29%.
Take `Nc1c2c(nc3c1CCC3)CCCC2`: the “activity, negative = inhibition” value is 18.7%.
Consider `O=[N+]([O-])c1cncn1CCN1CCOCC1`, for which the “activity, negative = inhibition” value was -2.62%.
`C=C(C)C(=O)OCC(O)CO` (stereo unspecified): the “activity, negative = inhibition” value is -1.9%.
In the case of `COCCOC[C@H](CC1(C(=O)NC2CCC(C(=O)O)CC2)CCCC1)C(=O)Oc1ccc2c(c1)CCC2` (stereo partly specified), the “activity, negative = inhibition” value was 16.7% [at 92.4 µM].
The same measure, in the same setting: under `CCCCOCCOC(=O)COc1cc(Cl)c(Cl)cc1Cl` stands 12.5% [at 92.4 µM].
On to `Cc1ccc(-c2ccccc2C#N)cc1`, for which the Potency is 11.9 µM (active).
As for `C[N+](C)(CCOc1ccccc1)Cc1cccs1`, the “activity, negative = inhibition” value was 9.87%.
Consider `NC(=O)NC1N=C([O][Al])NC1=O` (stereo unspecified), for which the “activity, negative = inhibition” value is -21.2%.
With `CCOC(=O)COc1cc(-n2ncc(C(F)(F)F)c(C)c2=O)c(F)cc1Cl`, the “activity, negative = inhibition” value was -14.8% [at 92.4 µM].
With `CCOC(=O)C(=O)CCCCCCl`, the “activity, negative = inhibition” value was 3.66%.
On the same count and under the same terms, under `CC1CCC(CO)CC1` (stereo unspecified) stands 4.95% [at 92.4 µM].
As for `Cc1onc(-c2c(Cl)cccc2Cl)c1C(=O)Cl`, the “activity, negative = inhibition” value was 7.85%.
`Cc1nc2ccc(CN(C)c3ccc(C(=O)N[C@@H](CCC(=O)O)C(=O)O)s3)cc2c(=O)[nH]1`: the “activity, negative = inhibition” value was -0.0077%.
For `COC(=O)Nc1ccc(Cl)c(Cl)c1`, the Potency was 6.82 µM (active).
As for `NS(=O)(=O)Cc1noc2ccccc12`, the “activity, negative = inhibition” value was 1.14%.
For the compound `O=S(=O)(O)c1cc(O)c(O)c(S(=O)(=O)O)c1`, the “activity, negative = inhibition” value was 1.6% [at 92.4 µM].
Regarding `CC1=NN(c2cccc(S(=O)(=O)O)c2)C(=O)C1`, the “activity, negative = inhibition” value was -8.65% [at 92.4 µM].
Same read-out and setting: under `CC(C)(C)c1ccc(-c2ccc(C(C)(C)C)cc2)cc1` stands 32.6% [at 92.4 µM]; under `CC[N+](CC)(CC)CCOc1cccc(OCC[N+](CC)(CC)CC)c1OCC[N+](CC)(CC)CC`, 0.0894%; under `Cc1ccc(-c2ncc(Cl)cc2-c2ccc(S(C)(=O)=O)cc2)cn1`, -0.042%.
For the compound `CCCCS(=O)(=O)N[C@@H](Cc1ccc(OCCCCC2CCNCC2)cc1)C(=O)O`, the “activity, negative = inhibition” value was 25.3%.
`O=C(c1ccccc1O)c1ccccc1O`: the Potency was 24.1 µM (active).
Turning to `CC(=O)N[C@H]1[C@H]([C@H](O)[C@H](O)CO)OC(C(=O)O)=C[C@@H]1N=C(N)N`, the “activity, negative = inhibition” value was 6.64%.
For the compound `C=C[Si](OC(C)=O)(OC(C)=O)OC(C)=O`, the “activity, negative = inhibition” value was 0.789% [at 92.4 µM].
For `CCOc1c(N2CCOCC2)cnn(C)c1=O`, the “activity, negative = inhibition” value was 19.9%.
In the case of `O=C(O)CCSCCC(=O)O`, the “activity, negative = inhibition” value was 18.2% [at 92.4 µM].
Turning to `CC(C)NNC(=O)c1ccncc1`, the “activity, negative = inhibition” value is 6.4%.
